Measured values published in PubChem BioAssay AID686979 (National Center for Advancing Translational Sciences (NCATS), 2013).
In all, about 420,000 compounds went through this assay and about 50,000 (12%) were called active. Another 26% or so got no clear call; they are omitted. Calls follow the shape of the dose curve; as a rule, active = well fitted inhibition curve with a large enough effect; inconclusive = small, poorly fitted or top-dose-only effect; inactive = flat fitted curve, though single readings scatter. The list comes from a sample in which actives are over-represented; it also holds similar structures and randomly drawn compounds. Entries that show only a call come without a potency.

Assay: qHTS for Inhibitors of human tyrosyl-DNA phosphodiesterase 1 (TDP1): qHTS in cells in presence of CPT; also: nearly all actives have a fitted effect of over 55% in size
Conditions: chicken DT40 Tdp1-/-;hTDP1 cells + 20 nM CPT, ATP luminescence, 48 h; series mostly up to 46.2 µM
Text: Human tyrosyl-DNA phosphodiesterase 1 (TDP1) is a novel repair gene, and we propose to use it as a new target for anticancer drug development. TDP1 is not an essential protein, but under treatment with topoisomerase I poison (camptothecin: CPT), TDP1 works as a critical factor for cell survival. To directly identify novel TDP1 inhibitors active in a cellular environment, we have knocked-out the Tdp1 gene in chicken DT40 cells (Tdp1-/-) and generated a complemented counterpart cells that contains a stable transfection of the human TDP1 gene (Tdp1-/-;hTDP1 cells). For the primary screen, Tdp1-/-;hTDP1 cells will be exposed to small molecules in the presence or absence of CPT, and their growth kinetics will be evaluated after 48 hours by measuring ATP activity. […] The hit compounds will then be evaluated in the presence or absence of CPT using Tdp1-/- cells. […] In tertiary assays, biochemical gel-based assays will be used to assess whether the hit compounds specifically target TDP1. To this end, we have screened this cell line against the MLSMR in two primary screens. In one screen we add CPT and in the other we screen in the absence of CPT; this AID represents the screen where CPT was present. NIH Chemical Genomics Center [NCGC] NIH Molecular Libraries Probe Centers Network [MLPCN] MLPCN Grant: MH095538 Assay Submitter (PI): Yves Pommier, NCI
DT40-hTDP1 cells with 20 nM Camptothecin (add 20 microL of 1 mM CPT stock in 1 L of cell culture medium) were dispensed at 400 cells/5microL/well in tissue culture treated 1536-well white wall/solid bottom assay plates (Greiner Bio-One North America, NC, U.S.A.) using a Multidrop Combi 8 channel dispenser (Thermo Fisher, Waltham, MA, USA). 23 nL compounds and controls were transferred using the pin tool (Kalypsys, San Diego, CA, USA) to the assay plates. The assay plates were then incubated at 37 masculineC for a minimum 48 hr. Three microL of Cell Titer Glo solution was added to the plates and incubated at RT in dark for 30 min. Luminescence was read using ViewLux (Perkin Elmer) with 1 sec exposure slow speed, high gain and 2x binning.
Potency is read from the fitted curve at half-maximal effect.

| Structure (SMILES) | Potency |
| --- | --- |
| Cc1cccc2cc3c(N)c(C(=O)N4CCCc5ccccc54)sc3nc12 | 4.11 µM (active) |
| Cc1ccc(C)c(S(=O)(=O)N2CC(=O)Nc3ccccc32)c1 | inactive |
| O=C(OCc1ccc([N+](=O)[O-])cc1)C1CC(=O)N(Cc2ccccc2Cl)C1 (stereo not drawn) | inactive |
| COc1ccc(/C=C(\NC(=O)c2ccccc2)C(=O)NCCN2CCOCC2)cc1OC | inactive |
| COc1cc(OC)cc(-c2c(-c3cccs3)c3cc(-c4ccc(OC)nc4)ccc3n2C)c1 | 20.6 µM (active) |
| COc1ccc(CNC(=O)c2nnn(CC(=O)Nc3cc(C)cc(C)c3)c2N)cc1 | inactive |
| O=C(NCCO)C(=O)NCC(c1ccc2c(c1)OCO2)N1CCN(c2ccc(F)cc2)CC1 (stereo not drawn) | inactive |
| N#Cc1c(NCCO)ccc([N+](=O)[O-])c1NCCO | inactive |
| Cc1ccc(-c2cc(C(=O)NN)n[nH]2)o1 | inactive |
| O=C(c1cccc(F)c1)N1CCC2(CCCN(Cc3ccncc3)C2)CC1 | inactive |
| CCOC(=O)C(C)Sc1nnc(CSc2nc3nc(C)cc(C)n3n2)o1 (stereo not drawn) | inactive |
| Cc1nn(CC(=O)N2CCCCC2)c(=O)c2nn(-c3ccccc3)c(C)c12 | inactive |
| CCOc1c(Nc2cccc(Cl)c2)c(=O)c1=O | inactive |
| Clc1ccc(Cn2ncc3c(NCc4cccnc4)ncnc32)cc1 | 20.6 µM (active) |
| COc1ccc(C(c2nnnn2Cc2cccs2)N2CCN(c3ccccc3)CC2)cc1OC (stereo not drawn) | inactive |
| CC[C@]12c3[nH]c4ccc(OC)cc4c3CCN1C(=O)C(CC(=O)NCCN1CCOCC1)C[C@@H]2C(=O)N1CCN(C(=O)C2CC2)CC1 (stereo partly drawn) | inactive |
| Cc1ccc(C)c(NC(CC(=O)c2ccccc2)C(=O)OCC(=O)c2cccs2)c1 (stereo not drawn) | 18.4 µM (active) |
| O=C(OCc1cn([C@@H]2C[C@H](c3ccc(Cl)cc3)N(Cc3cccs3)C[C@H]2O)nn1)c1ccccc1 | inactive |
| CCCSc1ncc(Cl)c(C(=O)Nc2c(C(=O)Nc3ccccc3)oc3ccccc23)n1 | inactive |
| O=C(CCN1C(=O)c2ccccc2C1=O)C1=NN[C@@H]2C(=O)N(c3ccc(F)cc3)C(=O)[C@H]12 | inactive |
| Cc1ccc(NC(=S)N2CCCC(c3ccccc3)=N2)cc1 | inactive |

| Structure (SMILES) | Potency |
| --- | --- |
| O=C(CN1C(=O)CCS(=O)(=O)c2ccccc21)NCc1ccc(F)cc1 | inactive |
| CC(NC(=O)c1ccccc1C(=O)O)c1ccc(-n2ccnc2)cc1 (stereo not drawn) | inactive |
| Cc1ccc(NC(=S)NCc2ccccc2Cl)c(C)c1 | 23.1 µM (active) |
| COc1ccc(N2C(=O)C(Cc3ccccc3)NC2=S)cc1 (stereo not drawn) | inactive |
| O=C(CN1CCCSc2ccccc21)N1CCN(S(=O)(=O)c2cccc(F)c2)CC1 | 16.4 µM (active) |
| CN1CCN(C(=O)N2c3ccccc3CCc3ccccc32)CC1 | inactive |
| CCCc1nc2ccccc2c(=O)n1/N=C/c1ccc(O)c(O)c1 | 11.6 µM (active) |
| O=C(CO/N=C/c1ccccc1OC(F)F)NC1CCCC1 | inactive |
| O=C(NCc1ccccc1)C1c2ccccc2OCC(=O)N1C1CC1 (stereo not drawn) | inactive |
| Cc1ccc(CNC(=O)Cn2c(=O)ccc3cc(S(=O)(=O)N4CCCC4)ccc32)cc1 | inactive |
| CCCC(CNC(=O)COC(=O)C1=NNC(=O)CC1)c1ccc(Cl)cc1Cl (stereo not drawn) | inactive |
| CNc1nc(-c2ccccc2)cc(-c2ccccc2)n1 | inactive |
| CCc1nc2ccc(C(=O)N(C)Cc3ccco3)cn2c1N(C)C(=O)Cc1ccccc1 | inactive |
| Cc1ccc(S/C(=N\S(=O)(=O)c2ccc(Cl)cc2)c2ccccc2)cc1 | 14.6 µM (active) |
| O=C(c1cccnc1)N1CCN(S(=O)(=O)c2cccs2)CC1 | inactive |
| CC1(C(=O)O)CCN1C(=O)/C=C/c1ccccc1 (stereo not drawn) | inactive |
| CN(NC(=O)C1CC(=O)N(c2ccccc2)C1)C1=NS(=O)(=O)c2ccccc21 (stereo not drawn) | inactive |
| O=C(Oc1ccc(F)cc1)N1CCOCC1 | inactive |
| COc1ccc(-c2nn3c(-c4ccc(OC)cc4)nnc3c3ccccc23)cc1 | inactive |
| Cc1nnc(SCC(=O)N/N=C/c2cn(-c3ccccc3)nc2-c2ccc(F)cc2)n1-c1ccccc1 | inactive |
| C=CCN(c1ccc(Cl)cc1)S(=O)(=O)c1cccc(C(=O)OCC(=O)N(C)C)c1 | inactive |

| Structure (SMILES) | Potency |
| --- | --- |
| O=C(NNC(=O)c1cc(-c2ccccc2Cl)nc2ccccc12)c1csc(N2CCOCC2)n1 | inactive |
| CCOc1ccc(C(=O)NC2CCN(C(=O)Nc3ccccc3OC)CC2)cc1 | inactive |
| O=C1CC2(CCN(C(=O)COc3ccc(F)cc3)CC2)Oc2ccccc21 | inactive |
| O=S1(=O)CCOC[C@H](CC2CCCCC2)N1Cc1ccc(F)cc1 | 2.51 µM (active) |
| CN(CC(O)COc1ccc(S(=O)(=O)N2CCOCC2)cc1Cl)C1CCCCC1 (stereo not drawn) | inactive |
| COc1ccc(CC(=O)Nc2ccc(C(=O)NC(C)(C)C)cc2)cc1 | inactive |
| O=C(NCc1ccncc1)C1CCN(C(=O)c2cccc(Cl)c2)CC1 | inactive |
| O=C(Nc1cc(S(=O)(=O)N2CCOCC2)ccc1N1CCOCC1)c1c(F)cccc1Cl | inactive |
| Cc1nn(-c2ccccc2)c(Cl)c1/C=C/C(=O)c1ccc(O)cc1 | inactive |
| CCn1c(SCC(=O)N(C)C2CCS(=O)(=O)C2)nnc1-c1cccs1 (stereo not drawn) | inactive |
| CC1CCCCN1CCCNc1ccc(C(CC(N)=O)NC(=O)c2ccccc2)cc1[N+](=O)[O-] (stereo not drawn) | inactive |
| COc1ccc(C=Nc2cccc3ncccc23)cc1 | inactive |
| COC(=O)c1ccc(NC(=O)CSc2nnc(CNc3ccc(OC)cc3)n2C)cc1 | inactive |
| CCN(CC(=O)Nc1c(F)cccc1F)C(=O)Cc1cccs1 | inactive |
| O=C(CSc1nnc(-c2ccncc2)n1-c1ccc(Cl)cc1)Nc1ccc(C(=O)O)cc1 | inactive |
| N#Cc1c(NC(=O)C2CCCO2)sc2c1CCCCC2 (stereo not drawn) | inactive |
| Cc1c(Cl)cccc1NC(=O)[C@@]1(CC(=O)O)CC(/C=C/c2ccccc2)=NO1 | inactive |
| COC(=O)c1sccc1NC(=S)Nc1ccc(C)cc1 | inactive |
| Cc1ccc(O)c(NC(=O)c2cc(-c3ccc(F)cc3)no2)c1 | inactive |
| CCOC(=O)C1CCN(C(c2cc3cc(C)cc(C)c3[nH]c2=O)c2nnnn2C2CCCCC2)CC1 (stereo not drawn) | inactive |
| Cc1ccc(-n2cnc3cc(C(=O)NCCC4=CCCCC4)ccc32)cc1Cl | 18.4 µM (active) |
